# According to PubChem BioAssay AID1159580 (chemical genetic matrix, 2015):
# Screen size: about 5,500 compounds; about 2,000 (36%) were called active. About 18% were inconclusive and are not listed. The list shows a part of the results. Unmarked numbers belong to inactive results. Cut-off read from the data, not from the text of the source: active = normalized growth mostly below about 0.91 (no sharp cut-off); inconclusive = no clear call, values can overlap the other calls; inactive = mostly above about 0.92.
# Assay: chemical genetic growth profiling, strain panel (AID 1159580);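 note: tested at 20 µM; growth read once vehicle control cultures reached saturation at 30 °C; 1 = growth at the plate median or of vehicle wells; lower values mean less growth of the strain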
# Conditions: growth OD
smiles,measurement,setting,value
Cc1cc(C(C)(C)C)c(O)c(C(C)(C)C)c1,normalized growth,"S. cerevisiae deletion strains, locus YJR075W, strain HOC1, active compounds read low",0.929
same,normalized growth,"S. cerevisiae deletion strains, locus YKL009W, strain mrt4, active compounds read low",1
same,normalized growth,"S. cerevisiae deletion strains, locus YKL068W, active compounds read low",0.978
same,normalized growth,"S. cerevisiae deletion strains, locus YKL085W, strain MDH1 (second series), active compounds read low",1
same,normalized growth,"S. cerevisiae deletion strains, locus YKL085W, strain MDH1, active compounds read low",1
same,normalized growth,"S. cerevisiae deletion strains, locus YKL160W, strain elf1, active compounds read low",1
same,normalized growth,"S. cerevisiae deletion strains, locus YKL190W, strain CNB1, active compounds read low",0.96
same,normalized growth,"S. cerevisiae deletion strains, locus YKR001C, strain vps1, active compounds read low",0.927
same,normalized growth,"S. cerevisiae deletion strains, locus YKR026C, strain gcn3, active compounds read low",0.978
same,normalized growth,"S. cerevisiae deletion strains, locus YKR091W, strain srl3, active compounds read low",0.986
same,normalized growth,"S. cerevisiae deletion strains, locus YLL001W, strain dnm1, active compounds read low",0.99
same,normalized growth,"S. cerevisiae deletion strains, locus YLL026W, active compounds read low",0.954
same,normalized growth,"S. cerevisiae deletion strains, locus YLL041C, strain sdh2, active compounds read low",0.978
same,normalized growth,"S. cerevisiae deletion strains, locus YLR027C, strain aat2, active compounds read low",0.932
same,normalized growth,"S. cerevisiae deletion strains, locus YLR039C, strain RIC1, active compounds read low",0.861
same,normalized growth,"S. cerevisiae deletion strains, locus YLR058C, strain SHM2, active compounds read low",0.964
same,normalized growth,"S. cerevisiae deletion strains, locus YLR102C, strain apc9, active compounds read low",0.989
same,normalized growth,"S. cerevisiae deletion strains, locus YLR113W, strain HOG1, active compounds read low",0.85 (active)
same,normalized growth,"S. cerevisiae deletion strains, locus YLR221C, strain rsa3, active compounds read low",0.853 (active)
same,normalized growth,"S. cerevisiae deletion strains, locus YLR258W, strain gsy2, active compounds read low",0.997
same,normalized growth,"S. cerevisiae deletion strains, locus YLR262C, strain YPT6 (second series), active compounds read low",0.956
same,normalized growth,"S. cerevisiae deletion strains, locus YLR262C, strain YPT6, active compounds read low",0.85
same,normalized growth,"S. cerevisiae deletion strains, locus YLR268W, strain sec22, active compounds read low",0.944
same,normalized growth,"S. cerevisiae deletion strains, locus YLR320W, strain mms22, active compounds read low",0.904
same,normalized growth,"S. cerevisiae deletion strains, locus YLR330W, strain CHS5, active compounds read low",0.99
same,normalized growth,"S. cerevisiae deletion strains, locus YLR342W, strain FKS1 (second series), active compounds read low",1.09
same,normalized growth,"S. cerevisiae deletion strains, locus YLR342W, strain FKS1, active compounds read low",0.975
same,normalized growth,"S. cerevisiae deletion strains, locus YLR357W, strain rsc2, active compounds read low",0.966
same,normalized growth,"S. cerevisiae deletion strains, locus YLR370C, strain arc18, active compounds read low",0.986
same,normalized growth,"S. cerevisiae deletion strains, locus YLR371W, strain rom2, active compounds read low",1.01
same,normalized growth,"S. cerevisiae deletion strains, locus YLR384C, strain iki3, active compounds read low",0.971
same,normalized growth,"S. cerevisiae deletion strains, locus YLR418C, strain cdc73, active compounds read low",0.855
same,normalized growth,"S. cerevisiae deletion strains, locus YML016C, strain PPZ1, active compounds read low",0.997
same,normalized growth,"S. cerevisiae deletion strains, locus YML032C, strain rad52, active compounds read low",0.973
same,normalized growth,"S. cerevisiae deletion strains, locus YML120C, strain ndi1, active compounds read low",0.938
same,normalized growth,"S. cerevisiae deletion strains, locus YML124C, strain tub3, active compounds read low",0.995
same,normalized growth,"S. cerevisiae deletion strains, locus YMR058W, strain fet3, active compounds read low",0.968
same,normalized growth,"S. cerevisiae deletion strains, locus YMR078C, strain ctf18, active compounds read low",0.995
same,normalized growth,"S. cerevisiae deletion strains, locus YMR125W, strain sto1, active compounds read low",0.989
same,normalized growth,"S. cerevisiae deletion strains, locus YMR129W, active compounds read low",1
same,normalized growth,"S. cerevisiae deletion strains, locus YMR205C, strain PFK2, active compounds read low",0.998
same,normalized growth,"S. cerevisiae deletion strains, locus YMR223W, strain ubp8, active compounds read low",0.958
same,normalized growth,"S. cerevisiae deletion strains, locus YMR231W, strain pep5, active compounds read low",0.989
same,normalized growth,"S. cerevisiae deletion strains, locus YMR263W, strain SAP30, active compounds read low",0.898
same,normalized growth,"S. cerevisiae deletion strains, locus YMR307W, strain GAS1, active compounds read low",0.901
same,normalized growth,"S. cerevisiae deletion strains, locus YNL067W, strain RPL9B, active compounds read low",0.926
same,normalized growth,"S. cerevisiae deletion strains, locus YNL071W, strain lat1, active compounds read low",0.997
same,normalized growth,"S. cerevisiae deletion strains, locus YNL128W, strain TEP1, active compounds read low",0.874
same,normalized growth,"S. cerevisiae deletion strains, locus YNL153C, strain GIM3, active compounds read low",0.917
same,normalized growth,"S. cerevisiae deletion strains, locus YNL183C, strain NPR1, active compounds read low",0.938
same,normalized growth,"S. cerevisiae deletion strains, locus YNL209W, strain ssb2, active compounds read low",0.993
same,normalized growth,"S. cerevisiae deletion strains, locus YNL233W, strain BNI4, active compounds read low",0.844 (active)
same,normalized growth,"S. cerevisiae deletion strains, locus YNL248C, strain rpa49, active compounds read low",0.904
same,normalized growth,"S. cerevisiae deletion strains, locus YNL250W, strain rad50, active compounds read low",0.993
same,normalized growth,"S. cerevisiae deletion strains, locus YNL271C, strain bni1, active compounds read low",1
same,normalized growth,"S. cerevisiae deletion strains, locus YNL298W, strain CLA4, active compounds read low",0.962
same,normalized growth,"S. cerevisiae deletion strains, locus YNL307C, strain MCK1, active compounds read low",0.98
same,normalized growth,"S. cerevisiae deletion strains, locus YNL322C, strain KRE1 (second series), active compounds read low",1.01
same,normalized growth,"S. cerevisiae deletion strains, locus YNL322C, strain KRE1, active compounds read low",0.975
same,normalized growth,"S. cerevisiae deletion strains, locus YNR049C, strain mso1, active compounds read low",0.982
same,normalized growth,"S. cerevisiae deletion strains, locus YNR052C, strain pop2, active compounds read low",1
same,normalized growth,"S. cerevisiae deletion strains, locus YOL006C, strain TOP1, active compounds read low",0.888
same,normalized growth,"S. cerevisiae deletion strains, locus YOL012C, strain htz1",2.14 [resistant] (active)
same,normalized growth,"S. cerevisiae deletion strains, locus YOL147C, strain pex11, active compounds read low",0.996
same,normalized growth,"S. cerevisiae deletion strains, locus YOR001W, strain rrp6, active compounds read low",0.916
same,normalized growth,"S. cerevisiae deletion strains, locus YOR061W, strain CKA2, active compounds read low",0.966
same,normalized growth,"S. cerevisiae deletion strains, locus YOR069W, strain VPS5, active compounds read low",0.997
same,normalized growth,"S. cerevisiae deletion strains, locus YOR070C, strain gyp1, active compounds read low",0.957
same,normalized growth,"S. cerevisiae deletion strains, locus YOR080W, strain dia2, active compounds read low",0.99
same,normalized growth,"S. cerevisiae deletion strains, locus YOR083W, strain WHI5, active compounds read low",0.986
same,normalized growth,"S. cerevisiae deletion strains, locus YOR106W, strain vam3, active compounds read low",0.966
same,normalized growth,"S. cerevisiae deletion strains, locus YOR136W, strain idh2, active compounds read low",0.974
same,normalized growth,"S. cerevisiae deletion strains, locus YOR144C, strain elg1, active compounds read low",0.987
same,normalized growth,"S. cerevisiae deletion strains, locus YOR184W, strain ser1, active compounds read low",1.01
same,normalized growth,"S. cerevisiae deletion strains, locus YOR231W, strain MKK1, active compounds read low",0.916
same,normalized growth,"S. cerevisiae deletion strains, locus YOR265W, strain rbl2, active compounds read low",0.992
same,normalized growth,"S. cerevisiae deletion strains, locus YOR270C, strain vph1, active compounds read low",0.84
same,normalized growth,"S. cerevisiae deletion strains, locus YOR290C, strain snf2, active compounds read low",0.954
same,normalized growth,"S. cerevisiae deletion strains, locus YOR316C, strain cot1, active compounds read low",0.992
same,normalized growth,"S. cerevisiae deletion strains, locus YPL051W, strain arl3, active compounds read low",0.954
same,normalized growth,"S. cerevisiae deletion strains, locus YPL055C, strain LGE1, active compounds read low",0.798
same,normalized growth,"S. cerevisiae deletion strains, locus YPL078C, strain atp4, active compounds read low",0.99
same,normalized growth,"S. cerevisiae deletion strains, locus YPL106C, strain sse1, active compounds read low",0.917
same,normalized growth,"S. cerevisiae deletion strains, locus YPL240C, strain hsp82, active compounds read low",0.985
same,normalized growth,"S. cerevisiae deletion strains, locus YPL241C, strain CIN2, active compounds read low",0.98
same,normalized growth,"S. cerevisiae deletion strains, locus YPL256C, strain CLN2, active compounds read low",0.922
same,normalized growth,"S. cerevisiae deletion strains, locus YPR119W, strain clb2, active compounds read low",0.995
same,normalized growth,"S. cerevisiae deletion strains, locus YPR141C, strain kar3, active compounds read low",0.97
same,normalized growth,"S. cerevisiae deletion strains, locus YPR163C, strain tif3, active compounds read low",0.981
same,normalized growth,"S. cerevisiae deletion strains, locus YPR167C, strain met16, active compounds read low",0.985
same,normalized growth,"S. cerevisiae deletion strains, strain wtn01, active compounds read low",0.938
same,normalized growth,"S. cerevisiae strains, strain wild type, active compounds read low",0.933
